# TRPM1 prom inh = inhibitors of MITF-dependent TRPM1 promoter reporter, primary screen, cell-based, SK-MEL-5, single point, luciferase | SK-MEL-5 TRPM1 promoter luciferase, 24 h | inhibition, % at 12.5 µM | actives 0.83% (n = 330,000) | AID 488899, 2010;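 active means mean inhibition across replicates of 60% or more, whatever share of single replicates reaches that level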
# Shn3 3UTR inh = reduction of Shn3 3'UTR firefly luciferase signal, primary screen, Schnurri-3 inhibitor project, cell-based, Clone20 osteoblasts, set 2. Clone20 osteoblast Shn3 3'UTR firefly luciferase, 24 h. inhibition, % at 12.5 µM. actives 0.52% (n = 360,000);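 active means mean inhibition of at least 75% with every replicate also reaching 75%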;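 further: 0% = median of neutral control wells and 100% = pilot-screen positive control compound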
# PAX8 reporter = inhibitors of PAX8-driven TPO luciferase reporter, primary screen, RMG-I cells, single concentration. AID 652154, 2013. actives 1.2% (n = 360,000). inhibition, % at 12.6 µM. SteadyGlo, 24 h;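 active means mean replicate inhibition at least 60% with every replicate also reaching 60%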;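 further: luciferase light reporting Pax8 driven TPO promoter activity; plate controls were median of neutral control wells for no effect and mitoxantrone controls for full effect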
# ABHD5-PLIN5 inh = ABHD5-PLIN5 interaction inhibitors, primary screen, cell lysate, split luciferase complementation, luminescence. inhibition, % at 4 µM. Split G. princeps luciferase complementation, 4 h. AID 602281, 2012. actives 0.78% (n = 360,000). Perilipin-5 (Homo sapiens) + 1-acylglycerol-3-phosphate O-acyltransferase ABHD5 (Homo …;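 active means inhibition above the mean inhibition across every tested compound plus 3 SD, cut at about 22% in these data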;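 further: 0% = DMSO only wells and the 100% control is not disclosed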
# Target sequence (Q00G26 whole entry, looked up): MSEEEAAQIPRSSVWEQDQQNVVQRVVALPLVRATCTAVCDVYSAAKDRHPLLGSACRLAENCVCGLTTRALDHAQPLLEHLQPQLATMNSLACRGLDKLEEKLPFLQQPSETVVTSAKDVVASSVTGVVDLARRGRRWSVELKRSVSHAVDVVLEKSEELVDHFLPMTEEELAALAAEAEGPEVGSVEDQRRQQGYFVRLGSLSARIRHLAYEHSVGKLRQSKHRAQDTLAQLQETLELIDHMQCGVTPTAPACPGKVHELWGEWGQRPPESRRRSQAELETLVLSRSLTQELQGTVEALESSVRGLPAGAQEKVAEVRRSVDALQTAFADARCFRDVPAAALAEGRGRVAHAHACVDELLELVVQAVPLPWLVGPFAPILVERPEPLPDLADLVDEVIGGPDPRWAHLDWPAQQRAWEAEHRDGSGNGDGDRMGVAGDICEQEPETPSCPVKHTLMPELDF
# Target sequence (Q8WTS1 whole entry, looked up): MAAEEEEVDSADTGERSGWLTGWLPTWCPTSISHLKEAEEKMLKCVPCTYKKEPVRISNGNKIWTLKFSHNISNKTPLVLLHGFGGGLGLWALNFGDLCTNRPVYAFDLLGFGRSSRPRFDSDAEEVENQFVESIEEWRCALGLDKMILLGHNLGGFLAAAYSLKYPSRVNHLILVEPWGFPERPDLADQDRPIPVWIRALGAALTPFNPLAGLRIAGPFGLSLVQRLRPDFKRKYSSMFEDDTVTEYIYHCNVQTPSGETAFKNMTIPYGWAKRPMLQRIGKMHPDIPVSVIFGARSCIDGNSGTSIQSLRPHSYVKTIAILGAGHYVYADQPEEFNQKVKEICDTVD
# Peg3 prom inh = Peg3 promoter-driven luciferase inhibitors, primary screen, cell-based, HeLa, luciferase luminescence. inhibition, % at 20 µM. HeLa PEG-Prom luciferase reporter, overnight. actives 1.7% (n = 360,000);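 active means inhibition of at least 50% at 20 µM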
# EWS-Fli inh = EWS/Fli-driven NR0B1 reporter inhibitors, primary screen, A673 cells, NR0B1 luciferase, luminescence, MLPCN library; viability-normalised; inhibition, % at 12.6 µM; actives 0.67% (n = 350,000); AID 651661, 2012;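 active means mean inhibition of at least 50% after viability correction, with every replicate also passing that limit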;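 further: firefly luciferase signal divided by Alamar Blue viability fluorescence both relative to DMSO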
# ABHD5-PLIN5 conf = ABHD5-PLIN5 interaction inhibitors, confirmation, biochemical, luminescence. shares compounds with ABHD5-PLIN5 inh. inhibition, % at 4 µM. actives 67% (n = 2,200). AID 651612, 2012; in the data active means inhibition above about 23%;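 further: 0% = DMSO vehicle wells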
# HNF4 counter = HNF4 dimerization inhibitors, counter-screen for ABHD5-PLIN5 interaction inhibitor project, biochemical, split-luciferase complementation, luminescence | AID 651674, 2012 | inhibition, % at 4 µM | actives 77% (n = 2,200) | shares compounds with ABHD5-PLIN5 inh;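 active means mean inhibition across replicate wells exceeding the computed hit threshold, cut at about 13% in these data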;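 further: light from luciferase halves that rejoin when HNF4 fusion proteins dimerize; 0% = DMSO only wells and the 100% control is not given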
# * marks the source's active call; other numbers are inactive results; ? = inconclusive; · = no result given. Only some compounds are listed: those with a hit (about 3% of all), similar ones and a draw of the others.
SMILES,TRPM1 prom inh,Shn3 3UTR inh,PAX8 reporter,ABHD5-PLIN5 inh,Peg3 prom inh,EWS-Fli inh,ABHD5-PLIN5 conf,HNF4 counter
O=c1cc(-c2ccc(O)cc2)oc2c(O)c(O)c(O)c(O)c12,7,-5,·,34*,-3,8,-6,14*
O=C(Nc1ccccc1)c1cccc(-c2nnc(-c3ccccc3)o2)c1,-19,-10,·,0,-30,·,·,·
Cc1ccccc1CS(=O)(=O)c1ncc(Cl)c(C(=O)Nc2ccc(F)cc2)n1,91*,95*,30,77*,108*,56*,89*,90*
COc1ccccc1/C=C/C(=O)c1cc(Br)ccc1OC(=O)c1ccco1,34,-11,·,66*,19,·,94*,74*
O=C1C=C(NC2=CC3OC(c4ccccc4)OCC3OC2=O)CCC1 (stereo not given),65*,20,19,26*,44,-7,87*,95*
CCN(c1ccccc1)S(=O)(=O)c1ccc(NC(=O)c2nc(S(C)(=O)=O)ncc2Cl)cc1,100*,98*,·,78*,108*,·,89*,104*
C[C@H]1CCCCO[C@@H](CN(C)C)[C@@H](C)CN([C@@H](C)CO)C(=O)c2cc(NS(C)(=O)=O)ccc2O1,·,·,-12,·,·,7,·,·
Cc1ccc(C(=O)/C=C/c2ccc(Br)cc2)o1,0,-14,-16,53*,-5,·,85*,61*
O=C(/C=C/c1ccccc1)c1ccc2c(c1)OCO2,-80,-37,-66,30*,-183,-41,50*,34*
Cc1noc(C)c1NC(=O)N(C)C[C@H]1Oc2ccc(NS(=O)(=O)c3ccc(F)cc3)cc2C(=O)N([C@H](C)CO)C[C@H]1C,·,·,·,·,·,-7,·,·
CN(C)CCN(Cc1ccco1)c1ccccn1,10,7,-7,46*,11,-5,35*,0
C#CCOCCOCCOCCNc1nc(N2CCN(C(=O)CCCCCCCCCCNC(=O)[C@H](CCCCN)n3cc(CCCC(=O)O)nn3)CC2)nc(N2CCN(C(=O)CCCCCCCCCCNC(=O)[C@H](CCCCN)n3cc(CCCC(=O)O)nn3)CC2)n1,-2,-14,·,14,-1,·,·,·
CC(C)NC(=O)N(C)C[C@@H]1Oc2ncc(C#CC3CCCCC3)cc2C(=O)N([C@@H](C)CO)C[C@H]1C,·,·,·,·,·,-7,·,·
CCN(CC)CC(C)(C)C(=O)/C=C/c1ccc(/C=C/C(=O)C(C)(C)CN(CC)CC)cc1,93*,98*,123*,95*,102*,71*,101*,107*
CC(C)NC(=O)N(C)C[C@H]1OCCCC[C@H](C)Oc2ccc(NC(=O)CCC(F)(F)F)cc2C(=O)N([C@@H](C)CO)C[C@H]1C,·,·,-8,·,·,·,·,·
Cc1noc(/C=C/c2ccco2)c1S(=O)(=O)N1CCC(C(=O)NCc2ccco2)CC1,23,-9,59,4,12,·,·,·
O=C(/C=C/c1ccccc1F)c1cccc([N+](=O)[O-])c1,30,-1,-17,70*,45,·,100*,99*
Cc1ccc(S(=O)(=O)N(C)C[C@@H]2Oc3ccc(NC(=O)CCC(F)(F)F)cc3C(=O)N([C@@H](C)CO)C[C@@H]2C)cc1,·,·,-5,·,·,-4,·,·
O=C(/C=C/Sc1ccccc1)c1ccc(Cl)cc1,-41,3,·,38*,-16,·,70*,47*
CCC[n+]1c2ccccc2cc2ccccc21,-9,-11,23,72*,22,7,94*,84*
COc1ccc(C(C[N+](=O)[O-])c2c(C)cc3ccccn23)c(OC)c1 (stereo not given),52,54,27,30*,18,8,45*,29*
CC(C)C(NS(=O)(=O)c1ccccc1)C(=O)OCc1cc([N+](=O)[O-])cc2c1OCOC2 (stereo not given),-6,0,17,45*,23,·,4,6
CC(C)(C)[S@](=O)N1Cc2cc(C(=O)NCc3ccncc3)nc(-c3cccc(-c4ccncc4)c3)c2[C@@H]1CCO,·,·,-6,·,·,3,·,·
Cc1ccc(C(=O)CC(C(=O)O)n2cnc([N+](=O)[O-])n2)cc1 (stereo not given),10,-7,5,55*,6,20,29*,58*
CO[C@@H]1CN(C)C(=O)c2cc(NC(=O)c3ccccc3)ccc2OC[C@H](C)N(C(=O)C2CC2)C[C@H]1C,·,·,·,·,·,-1,·,·
SMILES,TRPM1 prom inh,Shn3 3UTR inh,PAX8 reporter,ABHD5-PLIN5 inh,Peg3 prom inh,EWS-Fli inh,ABHD5-PLIN5 conf,HNF4 counter
O=c1c(-c2ccco2)nc2ccccc2n1C(c1ccccn1)c1nc2ccccc2[nH]1 (stereo not given),·,·,5,37*,·,-27,33*,59*
CC[C@@H](C)[C@@H]1CN([C@@H](C)CN2CCC[C@H]2CN2C(N)=NC[C@@H]2Cc2ccccc2)C(=N)N1CCc1ccc(Cl)c(Cl)c1,12,21,·,34*,-13,·,17,5
O=C(NCCN1CCN(Cc2ccccc2)CC1)C1c2ccccc2C(=O)N2CCc3ccccc3C12 (stereo not given),8,-10,·,2,6,·,·,·
CCCC#Cc1ccc2c(c1)[C@@H]1[C@@H](CCN1S(=O)(=O)c1ccc(F)cc1)[C@H](CO)N2,·,·,·,·,·,-2,·,·
O=C(Nc1ccc(Cl)cc1)N[C@@H]1CC[C@H](CCNC(=O)c2ccccc2F)O[C@H]1CO,·,·,-55,·,·,1,·,·
C[C@@H]1CCCCO[C@@H](CN(C)C(=O)Nc2ccc3c(c2)OCO3)[C@H](C)CN([C@H](C)CO)C(=O)c2cc(N(C)C)ccc2O1,·,·,11,·,·,-1,·,·
O=C(CCC(=O)N1CCOc2ccc(Cl)cc21)NCCCN1CCN(c2ccccc2F)CC1,·,6,-5,-1,0,2,·,·
O=C(Cn1ncc(N2CCCC2)c(Cl)c1=O)c1ccc(Cl)cc1,-24,-37,-87,13,-236,-6,·,·
C[C@@H]1CCCCO[C@H](CN(C)Cc2ccccc2)[C@@H](C)CN([C@H](C)CO)C(=O)c2cc(NC(=O)Nc3ccc(C(F)(F)F)cc3)ccc2O1,·,·,7,·,·,-8,·,·
O=C(O)c1cccc(NC2=C(Cl)C(=O)c3ccccc3C2=O)c1,36,-51,-23,38*,-128,6,38*,24*
COc1ccc2c3c([nH]c2c1)[C@H](CO)N(C(=O)c1ccc(F)cc1)CC31CN(C(=O)Nc2cccc(F)c2)C1,·,·,·,·,·,18,·,·
C=C1C(=O)[C@]23C[C@H]1CCC2[C@@]1(C)C(C[C@@H]3O)[C@](C)(C(=O)O)C[C@H](O)[C@@H]1O (stereo not given in full),·,-10,14,38*,-1,2,38*,83*
C[C@H](CO)N1C[C@H](C)[C@@H](CN(C)Cc2ccc(C(=O)Nc3ccccc3N)cc2)Oc2ccc(N(C)C)cc2C1=O,·,·,29,·,·,?,·,·

# Screening data as filed in PubChem BioAssay.
